Rows were chosen to be rich in hits. Some 3.3% of all compounds tested hit in one or more screens of this group.
Wnt bcat act = Wnt/beta-catenin pathway activation | Wnt/beta-catenin reporter cell assay, activator, plate reader | activation, % at 9.35 µM | 300,000 compounds, 1.2% hits | AID 743398; in the data active = activation above about 30%, passing the limit was not always enough; inconclusive = no clear call, values can overlap the other calls;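 note: 0% = neutral control wells and 100% = positive control wells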
MITF act = activators of MITF-driven TRPM1 promoter activity in SK-MEL-5 cells | SK-MEL-5 TRPM1-promoter luciferase, 24 h; % of positive control, neutral wells = 0 | activation, % at 12.5 µM | 300,000 compounds, 0.75% hits;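 active = mean activation of at least 80% with every replicate also reaching 80%; inconclusive = mean reaches 80% but some replicate falls short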;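 note: 0% = neutral control wells and 100% = parthenolide positive control wells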
esBAF inh = inhibitors of esBAF chromatin remodeling in mouse ES cells; AID 602393; reporter increase, % at 12.5 µM; Bmi1-luciferase knock-in reporter, 24 h; 100% = twice the neutral-well signal; 350,000 compounds, 2% hits; in the data active = activation above about 40%; inconclusive = no clear call, values can overlap the other calls;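 note: 0% = median of the plate's neutral control wells and 100% = double that signal; a rise in the Bmi1 reporter signal indicates esBAF inhibition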
GAA850 FXN act = activators of GAA850 frataxin (FXN) promoter; 360,000 compounds, 0.56% hits; AID 540364; activation, % at 6 µM; HEK293 lucGAA850 FXN promoter luciferase reporter, 24 h; percent of 10 µM SAHA response;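 active = activation above the average of all compounds screened plus 3 SD, cutoff fixed separately per campaign, cut at about 7.5% in these data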;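 note: 0% = DMSO wells and 100% = 10 µM SAHA wells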
C2C12 statin = suppression of simvastatin myotoxicity; C2C12 myotubes + simvastatin, ATP luminescence, 48 h; scaled: DMSO 0, geranylgeraniol control 100; rescue of ATP level, % at 7.49 µM; 330,000 compounds, 0.78% hits; AID 602340;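 active = mean ATP rescue above about 67%, or every replicate alone reaching that limit, limit read from the data, passing the limit was not always enough; inconclusive = no clear call, values can overlap the other calls; inactive = mean under the limit and some replicate under it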;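 note: myotubes were challenged with 10 µM simvastatin during compound exposure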
* marks the source's active call; other numbers are inactive results; ? = inconclusive; · = no result shown.

SMILES | Wnt bcat act | MITF act | esBAF inh | GAA850 FXN act | C2C12 statin
Cc1ccc(-c2nnc(-c3cccc4ccccc34)o2)cc1 | 1 | 36 | 54* | 3 | 1
COc1ccc(NC(=S)N/C(=N/CS(=O)(=O)c2ccccc2)c2ccccc2)cc1 | 37* | 21 | -3 | 4 | -20
COC(=O)C[C@H]1CC[C@@H](NS(=O)(=O)c2ccccc2F)[C@@H](CO)O1 | · | · | -1 | · | 6
CCNC(=O)C[C@H]1CC[C@@H]2[C@H](COC[C@@H](O)CN2C(=O)Nc2ccc(Cl)c(Cl)c2)O1 | · | · | -1 | · | -18
CC(=O)c1ccc(N/C=C\C(=O)c2ccc(C)cc2)cc1 | 66* | 93* | · | 6 | ·
O=C(Nc1cccc(-c2ccc(N3CCOCC3)nn2)c1)c1ccccc1Cl | -3 | 107* | 54* | 3 | -4
c1ccc(OCc2nc(-c3cccs3)no2)cc1 | · | 108* | 58* | 4 | -19
CCn1cc(C(=O)N2CCn3c(nc4ccccc43)C2)c(=O)c2ccc(C)nc21 | -2 | -9 | -3 | 16* | -4
COc1ccc(C(=O)Nc2nc(-c3cccs3)cs2)cc1 | · | 45 | 84* | 2 | -81
CCOc1ccc2nc(NC(=O)C3CCN(C(=O)c4ccco4)CC3)sc2c1 | 21 | 77 | 65* | 3 | -1
C[C@@H]1CN([C@@H](C)CO)S(=O)(=O)c2ccc(-c3cccnc3)cc2O[C@H]1CN(C)C(=O)C1CCCCC1 | · | · | 0 | · | -11
Clc1cccc(-c2ccc3ncnc(NCc4cccs4)c3c2)c1 | 35* | -9 | -6 | 2 | -27
COc1ccc(Br)cc1/C=N/Nc1cccc(C(=O)O)c1 | 0 | 12 | · | 6 | ·
Clc1ccc(-c2nc(C3CCCCC3)no2)cc1 | 71* | 91* | 76* | 5 | 4
Cc1ccc2c(CN3CC(C)CC(C)C3)cc(=O)oc2c1 (stereo not given) | -1 | -10 | -6 | 1 | 5
COc1ccc(CNC(=O)C[C@@H]2C=C[C@@H](NC(=O)CN(C)C)[C@@H](CO)O2)cc1 | · | · | 5 | · | -2
COc1ccccc1CNC(=O)C[C@H]1C[C@@H]2c3cc(NC(=O)c4cccnc4)ccc3O[C@@H]2[C@H](CO)O1 | · | · | -3 | · | -2
COc1ccc(C(=O)NCC2OCCc3ccccc32)c(O)c1 (stereo not given) | · | 43 | 67* | 1 | 2
CC(C)Oc1cc(O)c2c(=O)c(-c3ccc(O)cc3)coc2c1 | 8 | 52 | 2 | 4 | -14
N#C/C(=C/c1ccc2c(c1)OCO2)C(=O)Nc1ccc(O)cc1 | -3 | 21 | 16 | 2 | 8
Cc1cccc(NC(=O)/C=C/c2cccs2)n1 | · | 104* | 20 | 4 | 3
C[C@H](NC(=O)C[C@@H]1C[C@@H]2c3cc(NC(=O)C4CCOCC4)ccc3O[C@@H]2[C@H](CO)O1)c1ccccc1 | · | · | 0 | · | 6
COc1ccc(C(=O)Cn2nnc(-c3cccs3)n2)cc1 | 51* | · | 8 | 2 | ·
CC1CCc2nc(/C(C#N)=C/c3cccnc3)sc2C1 (stereo not given) | · | 85* | · | 0 | ·
Oc1ccc(/C=N/Nc2nc(-c3cccnc3)nc3ccccc23)c(O)c1 | 1 | 16 | 58* | -4 | -11
SMILES | Wnt bcat act | MITF act | esBAF inh | GAA850 FXN act | C2C12 statin
Nc1nc(-c2ccccc2)cc(N2CCCCC2)n1 | · | -32 | -6 | 2 | -87
Cc1cc(-c2nnc(CCC(=O)NCc3cccc(C(F)(F)F)c3)o2)no1 | -2 | 3 | 12 | 2 | -3
CCCC(=O)Nc1ccc2c(c1)OC[C@@H](C)N(Cc1ccccc1)C[C@H](C)[C@H](OC)CN(C)C2=O | · | · | -3 | · | 28
O=C(C[C@H]1C=C[C@H](NC(=O)CC2CC2)[C@@H](CO)O1)NCC(F)(F)F | · | · | -3 | · | -17
CNC(=O)C[C@@H]1CC[C@H]2[C@@H](COc3ccc(NC(=O)c4cccc(F)c4)cc3C(=O)N2C)O1 | · | · | 3 | · | 2
Cc1ccc(-c2csc(NC(=O)c3cccc(S(=O)(=O)N4CCN(C)CC4)c3)n2)cc1 | -8 | -23 | 17 | -1 | 7
CNc1ncc(C(=O)c2ccc(Cl)c(Cl)c2)s1 | · | · | 77* | 6 | 1
Cc1ccccc1-c1cnc(C(O)c2ccccc2)[nH]1 (stereo not given) | 0 | · | 49* | 4 | 10
COc1ccc(S(=O)(=O)N(C)C[C@H]2Oc3ccc(NC(=O)CCC(F)(F)F)cc3CC(=O)N([C@@H](C)CO)C[C@@H]2C)cc1 | · | · | -2 | · | -3
C[C@@H]1CCCCO[C@@H](CN(C)C(=O)Nc2ccccc2)[C@@H](C)CN([C@H](C)CO)C(=O)c2cc(NC(=O)Nc3ccc4c(c3)OCO4)ccc2O1 | · | · | -4 | · | -8
CC1CC(C)CN(C(=O)CNC(=O)c2sc3ccccc3c2Cl)C1 (stereo not given) | 12 | 64 | 23 | 3 | -12
Cc1ccc(C(=O)N(c2ccccn2)C(C)c2ccco2)cc1C (stereo not given) | 15 | 24 | ? | 1 | 123*

Assay outcomes: PubChem BioAssay, several laboratories
